Results on 35 compounds are retold here after PubChem BioAssay (NCI).

Structures are written as SMILES. This is part of a sample that, as a whole, favours compounds with a hit. Of some 79,000 tested, about 15% had one in any assay. Calls of active or inactive are those of the source. No stated cut-off is given here; in the data, active means growth inhibition above about 70%; inactive means the rest.

The first test is described as follows: NCI Yeast Anticancer Drug Screen. Data for the bub3 strain (AID 167). Particulars: S. cerevisiae bub3 mutant strain, at 11.0 µM, stronger effect = higher value. The method, boiled down: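 Growth of a checkpoint-deficient yeast mutant is measured after compound exposure. Values represent inhibition relative to vehicle.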
Regarding `CN(C)CC(CN(C)C)C(=O)/C=C/c1ccc(Cl)cc1Cl`, the growth inhibition was -3% (inactive).
With `c1ccc2c(c1)ccn2CCc1c[nH]c2ccccc12`, the growth inhibition was 39% (inactive).
Consider `Cc1ccccc1NC(=O)c1c(C)oc2c1C(=O)c1ccccc1C2=O`, for which the growth inhibition was -23% (inactive).
Regarding `CC(C)OC(=O)NNc1c(Cl)cc(Cl)cc1Cl`, the growth inhibition is 58% (inactive).
Regarding `COc1ccc2nc3cccc([N+](=O)[O-])c3c(NCCNCCO)c2c1`, the growth inhibition is -11% (inactive).
Still for that read-out and setting: the figure for `COc1ccc2c(c1)CCCC(Br)C2=O` (stereo not given) is -4% (inactive).
Still for that read-out and setting: to `CCC(OC(C)=O)C1CC(C(C)C)CCC1C` (stereo not given) belongs -3% (inactive); to `O=S(=O)(c1cccc(C(F)(F)F)c1)N1c2ccccc2-n2cccc2C1c1cccnc1` (stereo not given), 62% (inactive).
`c1ccc(-c2cc(C3CO3)c3ccccc3n2)cc1` (stereo not given): the growth inhibition is 10% (inactive).
The same measure, in the same setting: to `COc1ccc(/C=C2\SC(=S)N(/C=C3\C(=O)N(c4ccccc4)N=C3C)C2=O)cc1OC` belongs 11% (inactive); to `CC1=CC(=C(c2ccc(N)c(C)c2)c2ccc(N)c(C)c2)C=CC1=N`, 29% (inactive).
For the compound `CC(/C=C/c1ccc([N+](=O)[O-])o1)=N/N1CC(CN2CCOCC2)OC1=O` (stereo not given), the growth inhibition was 2% (inactive).
As to `C=CC(C)(C)N1C(=O)C(C(C)=O)=C(O)C1Cc1c[nH]c2ccccc12` (stereo not given), the growth inhibition is 0% (inactive).
Same read-out and setting: the figure for `O=C1c2cccc3cccc(c23)C(=O)N1CCNCCN1C(=O)c2cccc3cccc(c23)C1=O` is -2% (inactive).
Still for that read-out and setting: to `Cc1ccc([N+](=O)[O-])c2c(NCCC[N+](C)(C)[O-])c3ccccc3nc12` belongs -20% (inactive).
Same read-out and setting: the figure for `COC(=O)C(Cc1c[nH]c2ccccc12)N1CN(C)c2ccccc2C1=O` (stereo not given) is 11% (inactive); for `O=C(/N=N/C(=O)Oc1ccccc1)Oc1ccccc1` it is -17% (inactive).
Take `COc1cc([C@@H]2c3cc4c(cc3[C@@H](NC(=O)NO)[C@H]3COC(=O)[C@H]23)OCO4)cc(OC)c1O`: the growth inhibition was -2% (inactive).
Still for that read-out and setting: the figure for `CC1(C)CC(=O)C(/C=N/c2nc(-c3ccc(Br)cc3)cs2)=C(O)C1` is 24% (inactive); for `CCOC(=O)/C(=C/c1cccc(Cl)c1)N(CC)CC` it is 24% (inactive).
The same measure, in the same setting: to `CC(C)OC(=O)NNc1cccc(Cl)c1` belongs 98% (active); to `CCC(=O)C1=C(O)c2cc(OC)ccc2CC1C(=O)OC` (stereo not given), -9% (inactive).
Same read-out and setting: to `O=S(=O)(NC1CCCC(c2ccccc2)C1)c1ccccc1` (stereo not given) belongs 0% (inactive).
For `COc1ccc2nc3cccc([N+](=O)[O-])c3c(NCCCCCC(=O)O)c2c1`, the growth inhibition was 96% (active).
Same read-out and setting: to `CCO/C=C1\SC(=S)N(c2ccc(OCC)cc2)C1=O` belongs -9% (inactive).
For `COc1cc(OC)c(CSCC(NC(=O)OCC2c3ccccc3-c3ccccc32)C(=O)O)c(OC)c1` (stereo not given), the growth inhibition is 61% (inactive).
With `COC(=O)c1ccccc1N=NNc1cccc(SC)c1`, the growth inhibition is 25% (inactive).
On the same count and under the same terms, to `CC1=NN(C(=O)c2ccccc2O)C(=O)/C1=C/c1ccco1` belongs 91% (active).
Consider `COc1ccccc1NC(=O)c1ccc(Cl)cc1`, for which the growth inhibition is -3% (inactive).
Same read-out and setting: to `CC(C)=CCC/C(C)=C/CN1C(=O)C=CC1=O` belongs 99% (active).
Same read-out and setting: the figure for `O=C1CSC(c2ccccc2)N1c1ccc(-c2ccc(-n3c(-c4ccccc4)nc4ccccc4c3=O)cc2)cc1` (stereo not given) is 12% (inactive).
The same measure, in the same setting: to `N#CC1OB(O)c2ccccc21` (stereo not given) belongs -6% (inactive); to `O=C(NCCNCCNC(=O)c1cc(-c2ccccc2)nc2ccccc12)c1cc(-c2ccccc2)nc2ccccc12`, -1% (inactive); to `Brc1ccc(B2Nc3ccccc3N2)cc1`, 15% (inactive).
For `CCOP(=O)(OCC)/C(C#N)=C/c1cccc(Oc2ccccc2)c1`, the growth inhibition was 41% (inactive).

The test is the same for the next values; noted with them: S. cerevisiae bub3 mutant strain, at 33.0 µM, stronger effect = higher value.
With `CN(C)CC(CN(C)C)C(=O)/C=C/c1ccc(Cl)cc1Cl`, the growth inhibition was 98% (active).
Turning to `c1ccc2c(c1)ccn2CCc1c[nH]c2ccccc12`, the growth inhibition was 79% (active).
Turning to `Cc1ccccc1NC(=O)c1c(C)oc2c1C(=O)c1ccccc1C2=O`, the growth inhibition was 25% (inactive).
The same measure, in the same setting: the figure for `CC(C)OC(=O)NNc1c(Cl)cc(Cl)cc1Cl` is 76% (active).
Turning to `COc1ccc2nc3cccc([N+](=O)[O-])c3c(NCCNCCO)c2c1`, the growth inhibition is 36% (inactive).
The same measure, in the same setting: the figure for `COc1ccc2c(c1)CCCC(Br)C2=O` (stereo not given) is 50% (inactive).
For `CCC(OC(C)=O)C1CC(C(C)C)CCC1C` (stereo not given), the growth inhibition is -2% (inactive).
Same read-out and setting: the figure for `O=S(=O)(c1cccc(C(F)(F)F)c1)N1c2ccccc2-n2cccc2C1c1cccnc1` (stereo not given) is 94% (active); for `c1ccc(-c2cc(C3CO3)c3ccccc3n2)cc1` (stereo not given) it is 41% (inactive).
Regarding `COc1ccc(/C=C2\SC(=S)N(/C=C3\C(=O)N(c4ccccc4)N=C3C)C2=O)cc1OC`, the growth inhibition is 42% (inactive).
Still for that read-out and setting: to `CC1=CC(=C(c2ccc(N)c(C)c2)c2ccc(N)c(C)c2)C=CC1=N` belongs 54% (inactive); to `CC(/C=C/c1ccc([N+](=O)[O-])o1)=N/N1CC(CN2CCOCC2)OC1=O` (stereo not given), 27% (inactive); to `C=CC(C)(C)N1C(=O)C(C(C)=O)=C(O)C1Cc1c[nH]c2ccccc12` (stereo not given), 15% (inactive).
Same read-out and setting: to `O=C1c2cccc3cccc(c23)C(=O)N1CCNCCN1C(=O)c2cccc3cccc(c23)C1=O` belongs -4% (inactive).
As to `Cc1ccc([N+](=O)[O-])c2c(NCCC[N+](C)(C)[O-])c3ccccc3nc12`, the growth inhibition is -13% (inactive).
The same measure, in the same setting: to `COC(=O)C(Cc1c[nH]c2ccccc12)N1CN(C)c2ccccc2C1=O` (stereo not given) belongs 0% (inactive).
On the same count and under the same terms, the figure for `O=C(/N=N/C(=O)Oc1ccccc1)Oc1ccccc1` is 2% (inactive); for `COc1cc([C@@H]2c3cc4c(cc3[C@@H](NC(=O)NO)[C@H]3COC(=O)[C@H]23)OCO4)cc(OC)c1O` it is -4% (inactive); for `CC1(C)CC(=O)C(/C=N/c2nc(-c3ccc(Br)cc3)cs2)=C(O)C1` it is 96% (active).
Consider `CCOC(=O)/C(=C/c1cccc(Cl)c1)N(CC)CC`, for which the growth inhibition was 55% (inactive).
On the same count and under the same terms, to `CC(C)OC(=O)NNc1cccc(Cl)c1` belongs 98% (active).
Still for that read-out and setting: the figure for `CCC(=O)C1=C(O)c2cc(OC)ccc2CC1C(=O)OC` (stereo not given) is 2% (inactive); for `O=S(=O)(NC1CCCC(c2ccccc2)C1)c1ccccc1` (stereo not given) it is 15% (inactive); for `COc1ccc2nc3cccc([N+](=O)[O-])c3c(NCCCCCC(=O)O)c2c1` it is 97% (active).
Still for that read-out and setting: to `CCO/C=C1\SC(=S)N(c2ccc(OCC)cc2)C1=O` belongs 32% (inactive).
With `COc1cc(OC)c(CSCC(NC(=O)OCC2c3ccccc3-c3ccccc32)C(=O)O)c(OC)c1` (stereo not given), the growth inhibition was 95% (active).
Consider `COC(=O)c1ccccc1N=NNc1cccc(SC)c1`, for which the growth inhibition was 94% (active).
Take `CC1=NN(C(=O)c2ccccc2O)C(=O)/C1=C/c1ccco1`: the growth inhibition was 95% (active).
On the same count and under the same terms, the figure for `COc1ccccc1NC(=O)c1ccc(Cl)cc1` is 5% (inactive); for `CC(C)=CCC/C(C)=C/CN1C(=O)C=CC1=O` it is 99% (active); for `O=C1CSC(c2ccccc2)N1c1ccc(-c2ccc(-n3c(-c4ccccc4)nc4ccccc4c3=O)cc2)cc1` (stereo not given) it is 23% (inactive).
Same read-out and setting: to `N#CC1OB(O)c2ccccc21` (stereo not given) belongs -10% (inactive); to `O=C(NCCNCCNC(=O)c1cc(-c2ccccc2)nc2ccccc12)c1cc(-c2ccccc2)nc2ccccc12`, -5% (inactive); to `Brc1ccc(B2Nc3ccccc3N2)cc1`, 43% (inactive).
Consider `CCOP(=O)(OCC)/C(C#N)=C/c1cccc(Oc2ccccc2)c1`, for which the growth inhibition was 97% (active).
